Bioassay records (PubChem BioAssay)
CHT inh: inhibits the human high affinity choline transporter. CHT-expressing cells, membrane potential dye, choline response; active compounds read low. actives 0.86% (n = 310,000). Q9GZV3. B-score at 10 µM;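 active = B-score over 3 SD under the library average, and starting fluorescence ratio not unusually high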;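 also: choline stimulus applied at its EC90 after an EC20 pre-addition; B-score computed on integrated fluorescence ratio after choline addition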
ANO1 activ: activates or potentiates the mouse TMEM16A chloride channel | AID 623877 | actives 0.3% (n = 340,000) | B-score at 10 µM | HEK293 TMEM16A/YFP-H148Q/I152L, iodide quench fluorescence; active compounds read low | Q8BHY3;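 active = fluorescence-ratio B-score plate-corrected deviation score at least 3 library SD below zero, with starting fluorescence score within 5 deviations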;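 also: channel opened by trigger with iodide after compound preincubation; score built on the fluorescence ratio of max minus min over baseline; more negative score means more quench and so TMEM16A activation or potentiation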
TMEM16A inh: inhibitors of mouse TMEM16A calcium-activated chloride channel; HEK293 TMEM16A/YFP iodide influx fluorescence, ionomycin; Q8BHY3; actives 1.2% (n = 310,000); AID 588511; normalized B-score (activity score, 25-100; higher = stronger inhibition) at 10 µM;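 active = ratio plate-corrected score three or more library SD toward inhibition, starting fluorescence score within five deviations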;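 also: score derived from kinetic fluorescence span divided by baseline fluorescence per well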
Kir21 block: inhibitors of mouse Kir2.1 inward-rectifier potassium channel. P35561. HEK293-Kir2.1, FluxOR thallium flux fluorescence; active compounds read low. B-score at 10 µM. actives 0.85% (n = 310,000);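 active = fluorescence ratio B-score at or below minus 3 SD of library scores, with starting-brightness B-score within 2 SD, cut at about -4.2 in these data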;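 also: channel flux triggered by added potassium and thallium sulfate stimulus; B-score of peak minus minimum fluorescence over baseline after thallium stimulus; more negative B-score means stronger Kir2.1 block with less thallium influx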
CHT PAM: allosterically activates the human high affinity choline transporter. B-score at 10 µM. actives 0.49% (n = 310,000). CHT-expressing cells, membrane potential dye, choline EC20; active compounds read high; LV-AA mutant CHT in HEK293 cells. AID 488977. Q9GZV3;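 active = initial fluorescence not abnormally high and integrated response B-score, plate-corrected, over 3 SD above library mean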
GPR7 antag: human neuropeptides B/W receptor 1 antagonism | GPR7-expressing cells, fluorescence antagonist assay | inhibition, % at 4.4 µM | actives 1.1% (n = 290,000); in the data active = inhibition above about 16%, passing the limit was not always enough;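 also: cells stimulated with the agonist NPW; 0% = agonist with vehicle and 100% = vehicle without agonist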
TMEM16A reconf: TMEM16A (mouse) chloride channel inhibition, re-confirmation | HEK293 TMEM16A/YFP-H148Q, iodide quench fluorescence; ionomycin added to raise cell calcium | inhibition, % at 10 µM | AID 652189 | actives 39% (n = 2,300) | shares compounds with TMEM16A inh;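 active = mean duplicate percent inhibition, scaled so buffer wells are 0 and the reference blocker 100, over three buffer SD above buffer mean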
HEK293 Ca mobil: calcium mobilization counter-screen hit for TMEM16A inhibitor series; actives 2% (n = 2,300); shares compounds with TMEM16A inh; AID 652231; TMEM16A/YFP HEK293, Fluo4 calcium mobilization; calcium response (% of ionomycin), % at 10 µM;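 active = duplicate-averaged calcium signal over 20% of the ionomycin maximum, relative to buffer baseline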;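 also: each well's signal is peak minus trough fluorescence divided by its pre-addition baseline; 0% = buffer wells and 100% = ionomycin wells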
Parental YFP cnt: parental YFP-HEK293 iodide quench counter-screen activity; ionomycin; YFP ratio F(max-min)/F0 at 10 µM; shares compounds with TMEM16A inh; 2,300 tested, under 10 active;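 active = yellow fluorescent protein signal ratio exceeding the buffer control mean by over 5 SD of those controls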;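 also: ratio is mean of duplicate wells from kinetic YFP trace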
ClC-1 rat inh: blocks the rat ClC-1 voltage-dependent chloride channel | AID 652236 | 2,300 tested, under 10 active | shares compounds with TMEM16A inh | CHO ClC-1-YFP, iodide influx fluorescence quench; iodide control reads 0, buffer control 100 | ratio percent, % at 10 µM;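 active = duplicate-mean ratio percent above the mean of iodide-only control wells, which defines zero, plus 5 of their SD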;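 also: higher percent means stronger block of ClC-1 iodide influx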
Starred values were filed as active, the others as inactive. Shown are actives, neighbours in structure and some others; about 3.7% of the full set was active somewhere.

What do the screens show for `Cc1ccc(-n2c(C)cc(C(=O)CSc3nncs3)c2C)cc1`?
CHT inh: inactive; ANO1 activ: inactive; TMEM16A inh: 100*; Kir21 block: 0.36; CHT PAM: inactive; GPR7 antag: -1.9; TMEM16A reconf: 50.5%*; HEK293 Ca mobil: inactive; Parental YFP cnt: -0.897; ClC-1 rat inh: -18.0

Results for Cc1cc2nc(CSc3ccccc3)cc(=O)n2[nH]1 ?
CHT inh: inactive; ANO1 activ: inactive; TMEM16A inh: inactive; Kir21 block: 0.22; CHT PAM: inactive; GPR7 antag: -12.2

Results for COc1ccc(C(=O)N(C)CC2CCN(CCc3cccc(C(F)(F)F)c3)CC2)cc1C ?
CHT inh: inactive; ANO1 activ: inactive; TMEM16A inh: inactive; Kir21 block: 2.44; CHT PAM: inactive; GPR7 antag: -21.0

What do the screens show for `CCOc1ccc(CCNC(=O)c2ccc(N3CCCC3=O)cc2)cc1OCC`?
CHT inh: inactive; ANO1 activ: inactive; TMEM16A inh: 25*; Kir21 block: -0.01; CHT PAM: inactive; GPR7 antag: -1.5; TMEM16A reconf: inactive; HEK293 Ca mobil: inactive; Parental YFP cnt: -1.21; ClC-1 rat inh: -10.0

How did Cc1noc(C)c1COC(=O)c1ccccc1NC(=O)c1ccco1 do in these assays?
CHT inh: inactive; ANO1 activ: inactive; TMEM16A inh: inactive; Kir21 block: 0.64; CHT PAM: inactive; GPR7 antag: 11.4

How did CCCOC(=O)c1ccc(-c2c(C)noc2-c2ccc(OC)cc2O)o1 do in these assays?
CHT inh: inactive; ANO1 activ: inactive; TMEM16A inh: 100*; Kir21 block: 0.93; CHT PAM: inactive; GPR7 antag: -14.1; TMEM16A reconf: inactive; HEK293 Ca mobil: inactive; Parental YFP cnt: -1.15; ClC-1 rat inh: -20.5

How did CC(C)(C)OC(=O)N1CCC[C@H]1c1nnc(SCc2ccccc2)o1 do in these assays?
CHT inh: inactive; ANO1 activ: inactive; TMEM16A inh: inactive; Kir21 block: -1.78; CHT PAM: inactive; GPR7 antag: -5.3

What do the screens show for `O=C(NCCCl)Nc1cccnc1Cl`?
CHT inh: inactive; ANO1 activ: inactive; TMEM16A inh: inactive; Kir21 block: 1.31; CHT PAM: inactive; GPR7 antag: -2.7

Results for CCOC(=O)c1c(NC(=O)CSc2nnc(N)s2)sc(C)c1-c1ccc(C)cc1 ?
CHT inh: inactive; ANO1 activ: inactive; TMEM16A inh: 25*; Kir21 block: 1.32; CHT PAM: inactive; GPR7 antag: -14.6; TMEM16A reconf: inactive; HEK293 Ca mobil: inactive; Parental YFP cnt: -1.15; ClC-1 rat inh: -13.0

Results for COc1ccc(C2=NCC(CSc3nnc(-c4ccc5c(c4)OCO5)o3)S2)cc1 (stereo unspecified) ?
CHT inh: inactive; ANO1 activ: inactive; TMEM16A inh: 100*; Kir21 block: 1.44; CHT PAM: inactive; GPR7 antag: -0.9; TMEM16A reconf: inactive; HEK293 Ca mobil: inactive; Parental YFP cnt: -0.985; ClC-1 rat inh: -8.0

How did Cc1cc(C(=O)COC(=O)c2ccc(CO)cc2)c(C)n1CC1COc2ccccc2O1 (stereo unspecified) do in these assays?
CHT inh: inactive; ANO1 activ: inactive; TMEM16A inh: inactive; Kir21 block: 0.03; CHT PAM: inactive; GPR7 antag: 14.8

How did COc1ccc(CCNC(=O)c2cc3c(=O)n4ccccc4nc3n(CC3CCCO3)c2=N)cc1 (stereo unspecified) do in these assays?
ANO1 activ: inactive

What do the screens show for `CCS(=O)(=O)Nc1cccc(C2=NN(S(=O)(=O)c3ccccc3)C(c3cccs3)C2)c1` (stereo unspecified)?
CHT inh: inactive; ANO1 activ: inactive; TMEM16A inh: inactive; Kir21 block: 3.22; CHT PAM: inactive; GPR7 antag: 8.5; TMEM16A reconf: inactive; HEK293 Ca mobil: inactive; Parental YFP cnt: -0.865; ClC-1 rat inh: -20.5

What do the screens show for `CCCN(C(=O)COC(=O)CNC(=O)c1ccc2ccccc2c1)c1c(N)n(Cc2ccccc2)c(=O)[nH]c1=O`?
CHT inh: inactive; ANO1 activ: inactive; TMEM16A inh: inactive; Kir21 block: 1.36; CHT PAM: inactive

Results for COC(=O)c1cccc(NC(=O)CC2C(=O)NCCN2C(=O)c2ccc(F)cc2F)c1 (stereo unspecified) ?
CHT inh: inactive; ANO1 activ: inactive; TMEM16A inh: inactive; Kir21 block: 0.14; CHT PAM: inactive; GPR7 antag: 1.2

What do the screens show for `COC(CSc1nc(N)c2c3c(sc2n1)CN(C)CC3)OC`?
CHT inh: inactive; ANO1 activ: inactive; TMEM16A inh: inactive; Kir21 block: -0.02; CHT PAM: inactive; GPR7 antag: 8.8

What do the screens show for `Cc1sc(NC(=O)CSc2nnc3scc(-c4ccccc4)n23)c(C#N)c1C`?
CHT inh: inactive; ANO1 activ: inactive; TMEM16A inh: 25*; Kir21 block: 0.09; CHT PAM: inactive; GPR7 antag: -4.7; TMEM16A reconf: inactive; HEK293 Ca mobil: inactive; Parental YFP cnt: -1.09; ClC-1 rat inh: -8.5

What do the screens show for `COc1ccccc1N=Nc1nc(-c2ccccc2)c(-c2ccccc2)[nH]1`?
CHT inh: inactive; ANO1 activ: inactive; TMEM16A inh: inactive; Kir21 block: -0.12; CHT PAM: inactive; GPR7 antag: 0.1

How did COc1ccc(C(CNC(=O)c2ccccc2SC)N(C)C)cc1 (stereo unspecified) do in these assays?
CHT inh: inactive; ANO1 activ: inactive; TMEM16A inh: inactive; Kir21 block: 1.74; CHT PAM: inactive; GPR7 antag: 3.0
